NIH3T3 tox: NIH 3T3 cell cytotoxicity. NIH 3T3 viability, CellTiter-Glo ATP luminescence, 48-72 h. Potency, µM (doses to about 96.7 µM), hits mostly inhibitors. 94,000 compounds, 4.3% hits; also: nearly all actives have a fitted effect of over 55% in size
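Cytotoxicity was measured by CellTiter-Glo ATP luminescence after 48 or 72 h compound exposure at 37 °C. Mouse NIH 3T3 fibroblasts were seeded at 400 cells/well and dosed by 23 nL pin transfer.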
hNpr1 antagonist: antagonists of human natriuretic peptide receptor Npr1; P16066; HEK293 hNpr1 GloSensor cGMP, ANP-stimulated luminescence; Potency, µM (highest dose often 46.3 µM), actives largely listed as inhibitors; 76,000 compounds, 1.6% hits; AID 1347048; calls by dose curve; also: nearly all actives have a fitted effect of over 60% in size
Target sequence (P16066 whole entry, looked up): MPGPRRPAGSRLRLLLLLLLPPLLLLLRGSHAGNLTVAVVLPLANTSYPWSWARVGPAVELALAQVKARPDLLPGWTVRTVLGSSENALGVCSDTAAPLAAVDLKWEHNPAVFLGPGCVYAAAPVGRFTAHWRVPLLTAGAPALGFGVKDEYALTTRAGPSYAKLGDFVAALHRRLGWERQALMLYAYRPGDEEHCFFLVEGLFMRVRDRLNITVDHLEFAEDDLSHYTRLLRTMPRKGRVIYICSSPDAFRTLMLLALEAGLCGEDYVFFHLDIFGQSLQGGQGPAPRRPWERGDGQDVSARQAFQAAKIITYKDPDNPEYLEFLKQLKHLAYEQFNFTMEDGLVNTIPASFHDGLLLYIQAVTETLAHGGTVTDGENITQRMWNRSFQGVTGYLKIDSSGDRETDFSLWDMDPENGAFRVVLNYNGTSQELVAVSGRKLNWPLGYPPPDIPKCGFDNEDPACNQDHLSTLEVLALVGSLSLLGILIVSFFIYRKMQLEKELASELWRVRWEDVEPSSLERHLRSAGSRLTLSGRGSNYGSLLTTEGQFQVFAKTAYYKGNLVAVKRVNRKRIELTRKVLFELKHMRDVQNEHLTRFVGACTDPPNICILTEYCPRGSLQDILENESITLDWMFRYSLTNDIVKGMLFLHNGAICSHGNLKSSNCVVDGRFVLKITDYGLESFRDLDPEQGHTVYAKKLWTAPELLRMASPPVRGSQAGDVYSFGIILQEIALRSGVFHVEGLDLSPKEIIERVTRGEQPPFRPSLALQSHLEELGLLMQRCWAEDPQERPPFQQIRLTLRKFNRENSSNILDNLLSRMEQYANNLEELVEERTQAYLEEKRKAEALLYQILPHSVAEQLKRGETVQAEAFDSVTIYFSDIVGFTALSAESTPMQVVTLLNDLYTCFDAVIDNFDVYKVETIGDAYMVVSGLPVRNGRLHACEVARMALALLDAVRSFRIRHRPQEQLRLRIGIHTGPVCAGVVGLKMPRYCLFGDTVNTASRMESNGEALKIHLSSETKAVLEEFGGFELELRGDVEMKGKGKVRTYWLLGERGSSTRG
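HEK293 cells stably expressing human Npr1 and cGMP GloSensor pGS-40F, loaded 2 h with 2% GloSensor reagent, given compound 30 min at room temperature. Luminescence read before and 20 min after 0.1 nM hNppA.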
FLuc inh: inhibitors of firefly (Photinus pyralis) luciferase | Potency, µM (top dose mostly 115 µM), actives largely listed as inhibitors | purified P. pyralis luciferase, luminescence, biochemical | 76,000 compounds, 2.5% hits | P08659; also: nearly all actives have a fitted effect of over 65% in size
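Luminescence read by CCD imaging after purified firefly luciferase (10nM final) was added to substrate buffer holding 10uM D-luciferin and 10uM ATP, pH 7.5, pre-dosed with compound.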
HEK293 tox: cytotoxic compounds in HEK 293 cells. HEK 293 viability, ATP luminescence (CellTiter-Glo), 48-72 h. Potency, µM (top dose mostly 115 µM), actives largely listed as inhibitors. 94,000 compounds, 6.6% hits; also: nearly all actives have a fitted effect of over 60% in size
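Cytotoxicity was scored by loss of ATP-coupled luminescence (CellTiter-Glo) in HEK 293 cells. Compound treatment ran 48 or 72 hr at 37 degree Celsius, 5% CO2, 95% humidity.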
SNCA expr inhib: reduces expression of the alpha-synuclein gene; HEK-293 SNCA-luciferase knock-in, luminescence, 24 h; Potency, µM (titrated, usually from 57.2 µM), hits mostly inhibitors; 140,000 compounds, 0.17% hits; AID 1671194; also: nearly all actives have a fitted effect of over 45% in size
SNCA viab count: cell viability loss counter-screen. 150,000 compounds, 0.12% hits. HEK-293-SNCA-luc viability, GF-AFC fluorescence, 24 h. Potency, µM (highest dose often 57.1 µM), hits mostly cytotoxic; also: nearly all actives have a fitted effect of over 30% in size
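HEK-293-SNCA-luc cells (1500/well) plated 24 h, then exposed 24 h to a dilution series; GF-AFC added 30 min at 37C, fluorescence 405/540 nm; normalised to medium-only and DMSO wells, Hill fit.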
Hits are given with their value; 0 = inactive; ? = inconclusive; - = no result shown; [ ] = dose if it differs, or a comment. The list is not random: actives were taken first. Their share in the collection is about 7.2%. Unless noted, calls follow the shape of the dose curve; as a rule, active = well fitted curve in the direction sought with a large enough effect; inconclusive = small, poorly fitted or top-dose-only effect, or another doubt; inactive = no such curve, though single readings can be large; an effect the other way counts as inactive or inconclusive.

SMILES	NIH3T3 tox	hNpr1 antagonist	FLuc inh	HEK293 tox	SNCA expr inhib	SNCA viab count
COC(=O)[C@H](Cc1ccc(OC)cc1)NC(=O)[C@H]1CN(S(=O)(=O)c2ccccc2)CCN1C(=O)c1cccs1	?	0	0	79µM	?	?
COc1ccc(-c2noc([C@@H]3C[C@@H](O)CN3Cc3ccc(C)cc3)n2)cc1	0	0	?	?	0	0
O=C(Cc1ccc(F)cc1)N1CCC2(CC1)COc1ccccc1[S+](=O)([O-])N2	0	-	-	0	0	0
CCOC(=O)C1CCN(C(=O)CC(c2ccc(Cl)cc2)c2cn(C)c3ccccc23)CC1 (stereo unspecified)	?	0	0	?	?	?
Cc1nn2c(c1-c1ccccc1OCc1ccccc1)N(Cc1ccccc1O)CCC2	?	?	0	?	?	0
O=C(Nc1ccccc1F)N1CC(Oc2ccc(-c3noc(-c4ccccc4)n3)cc2)C1	0	10µM	?	?	0	0
NC(=O)[C@H](CC1CCCCC1)NC(=O)[C@@H]1CN(S(=O)(=O)c2ccccc2)CCN1C(=O)c1cccs1	25µM	0	0	0	0	0
COC(=O)NC1CCCN(Cc2ccc(-c3cccc(OC)c3)cc2)C1 (stereo unspecified)	?	-	-	44.7µM	0	0
COc1cc(F)ccc1-c1cc(C(=O)NCCc2cnc[nH]2)c2c(c1)N(C)CCO2	100µM	0	0	?	0	0
O=C1c2cc(N3CCOCC3)nc(-c3ccccc3)c2CN1Cc1ccccc1	32µM	?	0	50µM	?	0
COc1cccc(-c2ccc(C(=O)N3CCC(C(=O)NCc4cccc(Cl)c4)CC3)cc2)c1	?	-	-	?	0	0[12.5 µM]
Cc1noc(-c2cn(C3CCN(C(=O)c4ccc5c(c4)OCO5)CC3)nn2)n1	0	0	0	0	0	0
Cc1ccc(C(=O)N2CC(Oc3ccc(F)cc3F)C2)cc1	0	-	-	0	0	0
NC(=O)c1cccc(CN2CCC3(CC2)Cc2ccccc2N(C(=O)c2ccc(Cl)cc2)C3)c1	?	-	-	39.8µM	0	?
COc1ccc(S(=O)(=O)NC[C@H]2COCc3nc4ccc(C)cc4n32)cc1	89µM	?	0	?	0	0
COc1ccc(-c2nccc3c(=O)cc(N(C)C)oc23)cn1	50µM	0	0	0	0	0
Cc1cccc(-c2noc([C@@H]3C[C@@H](O)CN3C3CCOCC3)n2)c1	0	0	25µM	?	0	0
Cc1nc(-c2ccc(F)cc2)sc1CCNC(=O)Cc1ccc(F)cc1	-	-	-	-	0	0
CC1=C[C@@H](CNC(=O)COc2ccccc2)[C@H](C(C)C)C[C@H]1CC(=O)NCCN1CCOCC1	0	0	0	0	0	0
O=C(CCN1N=C(c2ccccc2)CCC1=O)NCCc1ccc(Cl)cc1	-	-	-	-	?	0
CCCN(C)C(=O)c1cn2cc(-c3cccc(Cl)c3)n(CC=C(C)C)c(=O)c2n1	40µM	0	0	28µM	?	0
COc1cccc(-c2ccc(CN3CCCC(NC(=O)Nc4ccccc4)C3)cc2)c1 (stereo unspecified)	22.4µM	-	-	?	0	0
CCn1cc(C(=O)N2C[C@@H](COC)[C@H](c3ccccn3)C2)cn1	0	0	0	0	0	0
Cc1ccccc1-c1cc(O)c2c(c1)CN(Cc1nccn1C)CCO2	0	0	0	?	0	0
COc1ccc(Nc2ccnc(N3CCC(C(=O)NCc4ccc(F)cc4)CC3)n2)cc1	39.8µM	-	-	?	0	0[12.5 µM]
SMILES	NIH3T3 tox	hNpr1 antagonist	FLuc inh	HEK293 tox	SNCA expr inhib	SNCA viab count
Cc1noc(-c2cccc(OC3CN(S(=O)(=O)c4cn(C)cn4)C3)c2)n1	0	0	0	0	0	0
NCc1ccccc1-c1cnc2ccccc2c1	100µM	-	-	?	0	0
CCc1cccc2c(C(CC(=O)N3CCC(C)CC3)c3cccc(C)c3)c[nH]c12 (stereo unspecified)	?	0	0	35.5µM	0	0
O=C1CO[C@H]2CCN(Cc3ccccc3Cl)CC[C@@H]2N1c1ccccc1	?	0	0	79.4µM	0	0
COc1ncccc1-c1ncc2c(n1)OCCN(c1ccccc1)C2=O	?	0	0	0	0	0
Cn1cncc1CNC(=O)c1nc(-c2cccc(N3CCOCC3)c2)cc2c1ccn2C	50µM	0	0	?	0	0
COCc1ccc(CN2CCCC(C(=O)Nc3cccc(-n4cccn4)c3)C2)o1 (stereo unspecified)	0	0	0	?	0	0
O[C@@H]1C[C@@H](c2nc(-c3ccc(F)cc3)no2)N(Cc2ccc(F)cc2)C1	?	0	0	100µM	0	0
Cn1cccc1CN1CCCN(S(C)(=O)=O)C(c2ccccc2)CC(=O)NCC1 (stereo unspecified)	0	0	0	?	0	0
COc1ccccc1C(=O)NC1CCCN(Cc2cccc(-c3ccc(C)c(Cl)c3)c2)C1 (stereo unspecified)	?	-	-	40µM	0	0
COc1cccc(N2C(=O)NC(=NC3CCCCC3)C23CCN(C(=O)c2ccccc2OC)C3)c1 (stereo unspecified)	0	-	-	0	0	0
COCCCn1c(C(C)NC(=O)OCc2ccccc2)nc2cccnc21 (stereo unspecified)	0	0	0	0	0	0
O=C(NCC1CN(Cc2cccc(O)c2)CC12CN(c1ccccc1)C2)c1ccccc1 (stereo unspecified)	28µM	0	0	?	0	?
COc1ccccc1C(=O)N1CCC2(CC1)COc1ccccc1CN2	?	0	0	63.1µM	0	0
CS(=O)(=O)N1CCNC[C@@H]1C(=O)N[C@@H](CC1CCCCC1)C(N)=O	0	0	0	0	0	0
C[S+](=O)([O-])N1CCNc2cnc(Nc3cccc(C(F)(F)F)c3)nc2C1	?	?	?	?	0	0
Oc1ccccc1-c1cc(C2=CCOCC2)c2cncn2c1	63.1µM	0	0	100µM	0	0
Cc1cc(Cl)ccc1S(=O)(=O)N(C)CC1CCOCC1	0	0	0	0	0	0
O=C(Cc1ccc(Cl)cc1)N1CCC2(CC1)NC(=O)N(c1ccccc1Cl)N2	40µM	0	0	89µM	0	0
CCC1CN(C(=O)c2cnn(C)c2)CCC(=O)N1Cc1ccccc1 (stereo unspecified)	0	0	0	0	0	0
CC(C)CCN1CCc2ncc(C(=O)NCCOc3ccccc3)n2CC1	?	0	0	28µM	?	?
COc1ccccc1CN1CCc2nc(C(=O)NCc3cccc(F)c3)oc2CC1	?	0	0	?	0	0
c1ccc(CN2CC(CNc3cccnc3)C3(C2)CN(c2ccccc2)C3)cc1 (stereo unspecified)	50µM	0	0	?	0	0
CN1C(=O)c2ccc(NC(=O)C[C@H]3NC(=O)c4ccccc4NC3=O)cc2C1=O	0	0	0	0	0	0
NCc1cccc(-c2cccc(C(F)(F)F)c2)c1	79µM	-	-	?	0	0
CC1=C[C@@H](CNC(=O)c2ccncc2)[C@H](C(C)C)C[C@H]1CC(=O)N1CCN(C)CC1	0	0	20µM	0	0	0
C#CCN(C)C[C@@H]1C=C(C)[C@H](Cc2nnc(-c3ccccc3F)o2)C[C@H]1C(C)C	79.4µM	?	0	79.4µM	0	0
